HIF activator = HIF pathway transcriptional activation | activation, % at 7.5 µM (by protocol) | U2OS HRE-luciferase reporter, luminescence; normalized: DMSO 0%, desferrioxamine 100% | actives 0.32% (n = 300,000);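 active = mean activation of at least 10% of the iron chelator positive control signal, with at least half of replicates also reaching 10%; inconclusive = mean and replicate majority disagree about reaching 10%; inactive = mean and most replicates under 10%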
AHR act = human AHR activation | AHR-responsive luciferase reporter cells, luminescence | activation, % at 5 µM | actives 2.5% (n = 320,000); in the data active = activation above about 47%
Target sequence (P35869 whole entry, looked up): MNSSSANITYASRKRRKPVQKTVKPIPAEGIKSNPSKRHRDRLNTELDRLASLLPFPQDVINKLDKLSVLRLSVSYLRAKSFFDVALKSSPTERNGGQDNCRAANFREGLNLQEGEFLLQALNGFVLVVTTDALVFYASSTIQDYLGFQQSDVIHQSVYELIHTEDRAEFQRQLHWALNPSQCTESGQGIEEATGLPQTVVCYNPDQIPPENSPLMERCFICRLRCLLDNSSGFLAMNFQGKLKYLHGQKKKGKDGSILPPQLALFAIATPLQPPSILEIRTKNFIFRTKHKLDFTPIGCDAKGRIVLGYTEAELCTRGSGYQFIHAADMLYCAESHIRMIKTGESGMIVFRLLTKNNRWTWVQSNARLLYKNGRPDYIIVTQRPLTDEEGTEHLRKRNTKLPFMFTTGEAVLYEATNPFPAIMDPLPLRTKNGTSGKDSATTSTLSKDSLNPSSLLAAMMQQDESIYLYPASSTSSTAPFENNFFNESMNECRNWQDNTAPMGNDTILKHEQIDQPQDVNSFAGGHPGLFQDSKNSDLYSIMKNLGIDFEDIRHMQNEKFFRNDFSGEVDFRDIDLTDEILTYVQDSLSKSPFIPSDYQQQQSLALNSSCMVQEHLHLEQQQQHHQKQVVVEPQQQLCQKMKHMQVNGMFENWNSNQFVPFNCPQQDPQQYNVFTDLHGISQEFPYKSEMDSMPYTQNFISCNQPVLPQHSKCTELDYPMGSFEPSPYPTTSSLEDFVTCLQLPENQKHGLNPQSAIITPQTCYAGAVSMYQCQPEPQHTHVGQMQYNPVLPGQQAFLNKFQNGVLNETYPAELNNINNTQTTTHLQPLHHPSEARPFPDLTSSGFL
PolyA inh = inhibitors of polyadenylation in S. cerevisiae; actives 0.02% (n = 300,000); activity score, % at 12 µM; S. cerevisiae SKY197-pL101 polyadenylation reporter, beta-gal luminescence; efflux-impaired pdr1/pdr3 knockout yeast; score 100 = 6 SD above DMSO;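 active = lowest replicate activity score at least 50, where 100 means six control SD above control mean; inconclusive = lowest score under 50 but half or more replicates reach 50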;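 also: yeast exposed to compound for 9 h at 30 °C; higher score means more reporter readthrough which indicates perturbed polyadenylation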
pCIP destab = p/CIP protein destabilization. Q05BA5. F442A p/CIP-EGFP cells, EGFP fluorescence, 16 h. decrease of EGFP signal, % at 10 µM. actives 0.01% (n = 290,000);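 active = EGFP signal decrease of at least 30% at 10 µM or well 3 SD below plate mean, unless failing retest; inactive = the rest, including hits failing retest or dose response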
Platelet DG rel = platelet dense granule release activity; human platelet-rich plasma, SFLLRN dense granule ATP release, luminescence; inhibition, %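 (compounds screened at 7.5 µM in platelet-rich plasma)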; actives 0.22% (n = 300,000); AID 1663;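 active = mean replicate score, as percent of positive control, at or above 50; inconclusive = mean below 50 but at least one replicate at or above 50; inactive = mean and every replicate below 50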
Of the large screens only hits and unclear results are named; the others gave an inactive call. The list is not random: actives were taken first. Their share in the collection is about 2.8%.

CC(C)C1N=C(c2ccc3c(c2)OCO3)CC(c2ccccc2O)N1 (stereo unspecified)	AHR act 59.0
COCCCNC(=O)c1cc(Nc2ccc(OC)cc2OC)nc2ccccc12	none
CN(c1ccccc1)c1cc(=O)[nH]c(=O)[nH]1	none (no result: HIF activator)
O=C(Nc1cnccn1)Nc1ccccc1F	AHR act 61
COc1cc(/C=C(\C#N)c2nc3ccc(C)cc3[nH]2)c([N+](=O)[O-])cc1OC	AHR act 66
O=C(COc1ccc(Cl)cc1Cl)N/N=C/CCc1ccccc1	HIF activator 11
COc1ccc(NC(=O)c2sc(SCc3ccccc3)nc2N)cc1	AHR act 48
CC(=O)Nc1sc(-c2ccccc2)nc1-c1ccccc1	HIF activator 204.8
CCn1c(O)c(N=NC(=O)CNc2cccc(C)c2)c2ccccc21	none
Cn1ccnc1SCC(=O)c1c(N)n(C)c(=O)n(C)c1=O	none (no result: HIF activator, PolyA inh, pCIP destab, Platelet DG rel)
N/N=C(\Cc1cscn1)c1ccc(O)cc1O	Platelet DG rel 57
COc1ccccc1Nc1cc(C(=O)N2CCc3ccccc3C2)c2ccccc2n1	AHR act 64
Cc1ccc(S(=O)(=O)NCc2ccc(C(=O)NCCN(Cc3ccccc3)C(C)C)cc2)cc1	none
COc1ccc(OC)c(NC(=S)N(CCc2c(C)[nH]c3ccccc23)Cc2cccs2)c1	AHR act 50
COc1ccc(OC)c(NC(=S)N(CCc2c(C)[nH]c3ccc(C)cc23)Cc2cccs2)c1	none
COc1ccc(-c2cn3nc(SCC(=O)NCC4CCCO4)ccc3n2)cc1 (stereo unspecified)	HIF activator 19
CC(=O)c1c(C)[nH]c(C(=O)N2CCc3ccccc3C2)c1C	AHR act 47.7
Cn1nnc(NC(=O)c2cccc([N+](=O)[O-])c2)n1	HIF activator inconclusive
Cc1ccc(C(C)C)cc1S(=O)(=O)Nc1cccnc1	none
CC(=O)c1c(C)[nH]c(C(=O)CSc2nnc(-c3ccco3)n2Cc2ccccc2)c1C	AHR act 69
COc1ccc(CCNC(=O)c2cc(-c3cccs3)on2)cc1OC	HIF activator 16
Cc1ccccc1C(=O)Nc1ccccc1-n1cccc1	none (no result: HIF activator)
Cc1ccc(NCCC(=O)c2cccs2)cc1	none
Cc1ccsc1/C=N/N=C1\C(=O)Nc2ccccc21	AHR act 70
O=S(=O)(Nc1cccc(-c2cn3c(n2)SCC3)c1)c1ccccc1	none
COc1ccc(OC)c(C2=Nn3c(nnc3-c3cc(C)[nH]n3)SC2)c1	HIF activator 58.3
Cc1nn(-c2ccc(Cl)cc2)c2sc(C(=O)c3c(N)n(C)c(=O)n(C)c3=O)cc12	AHR act 47
CCCONC(=O)Nc1ccccc1[N+](=O)[O-]	AHR act 53
O=C(O)CC1(CC(=O)N2CCOCC2)CCCC1	none
CCCCCn1c2c(c(=N)c3ccccc31)CCC2	Platelet DG rel 69.9
CC1CCCCN1Cc1nc2c(c(=O)n(C)c(=O)n2C)n1CCCc1ccccc1 (stereo unspecified)	Platelet DG rel 55.5 (no result: pCIP destab)
Cn1c(=O)[nH]c(=O)c2c1nc(N1CCCC1)n2CCO	none
O=[N+]([O-])c1ccc(CN2CCN(c3ccc(F)cc3)CC2)o1	none (no result: AHR act)
Cc1ccc(CN2CCN(/N=C/c3cc(Br)ccc3F)CC2)cc1	none
O=C(COC(=O)c1ccc(Br)cc1)NCc1ccccc1	none
N#CC1(C#N)C2=C(CCCC2)NC(c2ccccc2)C1(C#N)C#N (stereo unspecified)	PolyA inh 159
CC(C)c1cc(C(=O)Nc2ccc3c(c2)OCO3)no1	none
CCNc1nc(C)nc2c1oc1ccccc12	none
Cc1cc(OCC(=O)NCc2ccncc2)c2c(C)cc(=O)oc2c1	AHR act 61.5
COCCn1c(C)cc(/C=C2\NC(=S)N(C)C2=O)c1C	AHR act 56.9
C/C(=N\NC(=O)c1nnn(-c2nonc2N)c1-c1ccccc1)c1ccccc1O	HIF activator 32.6
O=C(NCc1ccccc1)c1cc(-c2ccco2)on1	none
CCN(CC)C(=O)c1ccc2c(c1[N+](=O)[O-])C(=O)c1ccccc1C2=O	AHR act 78
COc1ccc(Cc2nnc(SCC(=O)NC3CCCCC3)n2C)cc1	HIF activator 70
CCCCc1cc(=O)oc2cc(C)cc(OCC(=O)Nc3cccnc3)c12	AHR act 51.2
CCc1ccc(C(=O)C(C)OC(=O)CNS(=O)(=O)c2ccc(C)cc2)cc1 (stereo unspecified)	none (no result: pCIP destab)
Cc1ccc2sc(NNC(=O)c3cc(-c4cccs4)nc4ccccc34)nc2c1C	none
COc1ccc(-c2cn3cc(C(F)(F)F)cc(Cl)c3n2)cc1	AHR act 52
O=C(O)Cc1sc(-c2ccccc2)nc1-c1ccccc1	none
Cc1cccc(C(=O)NNC(=O)c2c(-c3ccccc3Cl)noc2C)c1O	none
CC(=O)c1cc2c(cc1NC(=O)C1CC=CCC1C(=O)O)OCO2 (stereo unspecified)	none
Cc1c(Cc2ccccc2)c(=O)oc2cc(OC(C)C(=O)NCC3CCC(C(=O)O)CC3)c(Cl)cc12 (stereo unspecified)	none
COc1ccc(/C=C/c2nc(N)nc(-c3ccccc3O)n2)cc1	AHR act 59.4
Cc1[nH]c(=O)c(C#N)c(C)c1CSc1ncccn1	Platelet DG rel 50 (no result: pCIP destab)
COc1cc(SC)ccc1C(=O)Nc1nc2ccccc2[nH]1	Platelet DG rel 96
Cc1nn(-c2ccccc2)c2c1C(c1cccs1)C(C#N)=C(N)O2 (stereo unspecified)	AHR act 55
C/C(=N\NC(=O)CN1CCCCC1)c1cccc([N+](=O)[O-])c1	none (no result: pCIP destab)
Cc1cccc(C(=O)O/N=C(\N)c2ccc(Br)cc2)c1	none
CC(=O)SC(C[N+](=O)[O-])c1cn(C(C)=O)c2ccccc12 (stereo unspecified)	AHR act 63
CCN(Cc1ccccc1)C(=O)CCS(=O)(=O)c1ccc2c(c1)CCN2C(C)=O	none
COc1ccc(/C=N/OCC(=O)NCc2cccs2)c(OC)c1	AHR act 47.7
C/C(Cl)=C/Cn1c(=O)c2c(nc(Br)n2Cc2ccccc2)n(C)c1=O	none
CCc1cc(CNC(=O)c2ccc3nc(Cc4ccc(OC)c(OC)c4)oc3c2)on1	none
Clc1cccc(N/N=C(\Cc2nc3ccccc3[nH]2)c2ccccc2)c1	AHR act 64.1
FC(F)(F)c1ccc(-n2cnc3ccccc32)nc1	AHR act 65
CC(=O)Nc1ccc(NC(=O)CSc2nnc(-c3cccs3)n2N)cc1	none (no result: pCIP destab, Platelet DG rel)
c1ccc(-n2cnc3ccccc32)nc1	none
CCN(CC)C(=O)c1cccc2c1C(=O)c1ccccc1-2	none
CCN1CCN(c2ccc(S(=O)(=O)N3CCCCC3)cc2NC(=O)c2ccc([N+](=O)[O-])s2)CC1	none (no result: pCIP destab)
Brc1ccc(-c2csc(-c3c[nH]c4ccccc34)n2)cc1	AHR act 78
Cc1cc(-c2nnc(CCC(=O)NC(C)c3cccc4ccccc34)o2)no1 (stereo unspecified)	Platelet DG rel 50
Cc1ccc(Cn2c(=S)[nH]c3ccc(N4CCOCC4)cc3c2=O)o1	none

Screening data (PubChem BioAssay)
